The record followed here is ChEMBL document CHEMBL1157539, “Thousands of chemical starting points for antimalarial lead identification” (Nature, 2010).

SMILES strings stand for the structures.

By Inhibition is commonly meant the drop in the measured response relative to a control, in per cent.

Holding throughout (assay type): functional
The subject of assay [1] is Plasmodium falciparum. Kind of assay: GSK_TCMDC: Inhibition of Plasmodium falciparum 3D7 in whole red blood cells, using parasite LDH activity as an index of growth. Test compounds present at 2uM.
In assay [2] the test system is Plasmodium falciparum. In words: GSK_TCMDC: Inhibition of Plasmodium falciparum Dd2 in whole red blood cells, using parasite LDH activity as an index of growth. Test compounds present at 2uM.
Assay [3] relates to HepG2. In words: GSK_TCMDC: Percent inhibition of human HepG2 cell line. Test compounds present at 10uM.

With `O=C(/C=C/c1ccc(C(F)(F)F)cc1)N1CCC(CCN2CCC(c3c[nH]c4ccccc34)CC2)CC1`, the figures for the Inhibition in assay [1], in assay [2] and in assay [3] were 100%, 77% and 70%, respectively.
The like results for `Oc1ccc(Cl)cc1-c1cc(C(F)(F)F)nc(-c2ccccc2)n1` were, in that order, 99%, 92% and 20%.
On to `O=C(CCN1CCCCC1)Nc1ccc(Nc2nccc(NCC(O)c3ccccc3)n2)cc1` (stereo unspecified), for which the Inhibition in assay [1] is 100%; in assay [2], 60%; in assay [3] it was 18%.
The corresponding values for `CN1CCN(c2ccnc3ccc(NC(=O)Nc4cccc5c(C#N)cccc45)cc23)CC1` are 91%, 40% and 0%.
On to `O=C(O)C(F)(F)F.O=C1CCCN1CCCNCc1ccc(-c2ccc(-c3nc4cc(F)ccc4[nH]3)cc2)cc1`, for which the results for the Inhibition in assay [1], in assay [2] and in assay [3] were 100%, 99% and 16%, respectively.
The corresponding values for `CC(C)Cc1nc2nc(N)nc(N)c2cc1C(C)C` are 96%, 3% and 67%.
As for `Cl.O=c1nc(NCCCNCc2cc3c(Cl)cc(Cl)cc3[nH]2)[nH]c2ccsc12`, the Inhibition in assay [1] is 96%; in assay [2] it was 11%; in assay [3], 62%.
The like results for `COc1cc2nc(N3CCC(c4ccccc4)CC3)nc(NCc3ccc(=O)[nH]c3)c2cc1OC` were, in that order, 100%, 58% and 12%.
For the compound `N#Cc1cccc(Nc2ncc3c(-c4cccc(NC(=O)Cc5cccc(Cl)c5)c4)c[nH]c3n2)c1.O=C(O)C(F)(F)F`, the Inhibition in assay [1] came out at 100%; in assay [2], 95%; in assay [3] it was 0%.
Turning to `COc1cc(C(=O)NCCCN2CCN(c3cccc(Cl)c3)CC2)ccc1-c1cc2cc(Cl)c(Cl)cc2[nH]1`, the Inhibition was 100% in assay [1], 86% in assay [2] and 35% in assay [3].
Take `c1ccc2[nH]c(-c3ccc(-c4ccc(CN5CCN(c6ccncc6)CC5)cc4)s3)nc2c1`: the values for the Inhibition in assay [1], in assay [2] and in assay [3] were 100%, 100% and 25%, respectively.
In the case of `Cc1cccc(C(=O)NC(NC(=S)Nc2cc(Cl)ccc2Cl)C(Cl)(Cl)Cl)c1` (stereo unspecified), the Inhibition in assay [1] is on record as 94%; in assay [2], 61%; in assay [3], 0%.
The like results for `CC(C)(C)c1ccc(CN2CCCCC(NC(=O)c3cc(-c4cccc(F)c4)cs3)C2)cc1.O=C(O)C(F)(F)F` (stereo unspecified) were, in that order, 98%, 84% and 8%.
The corresponding values for `Cc1ccc(O)c(-c2cc(C(=O)Nc3ccc(S(=O)(=O)N4CCCC(C)C4)cc3)[nH]n2)c1` (stereo unspecified) are 96%, 97% and 27%.
The corresponding values for `COc1cc(F)c2ncc(Cl)c(CCN3CCC(NCc4ccc5c(c4)OCCO5)CC3)c2c1.Cl` are 97%, 92% and 35%.
`O=C(N[C@H]1CCN(Cc2ccc(OCCN3CCNCC3)c(Cl)c2)C1)c1ccc(Cl)c(Cl)c1.O=C(O)C(F)(F)F`: the Inhibition is listed as 100% in assay [1], 5% in assay [2] and 50% in assay [3].
`CCN(CC)CCCC(C)Nc1cc(C)nc2cc(Cl)ccc12` (stereo unspecified): the Inhibition was determined as 100% in assay [1], 7% in assay [2] and 9% in assay [3].
Take `Cc1cccc2nc(-c3ccc(-c4ccc(CN5CCC(C(N)=O)CC5)cc4)s3)[nH]c12.O=C(O)C(F)(F)F`: the Inhibition is 97% in assay [1], 51% in assay [2] and 4% in assay [3].
The corresponding values for `CC(C)(C)c1ccc(CN2CCCCC(NC(=O)c3cc(-c4cccc(Cl)c4)cs3)C2)cc1.O=C(O)C(F)(F)F` (stereo unspecified) are 96%, 60% and 11%.
On to `CC(C)(C)c1ccc(CN2CCC(NC(=O)c3ccc(-c4ccccc4Cl)s3)CC2)cc1.O=C(O)C(F)(F)F`, for which the Inhibition in assay [1] stood at 84%; in assay [2], 29%; in assay [3], 36%.
The like results for `COc1ccc(CCn2c(=N)c(C(=O)NCc3ccc(C)cc3)cc3c(=O)n4ccccc4nc32)cc1` were, in that order, 97%, 16% and 13%.
The like results for `Cc1ccc(CNC(=O)[C@H](CC(C)C)Nc2cc(C)nc(NCc3ccccc3C)n2)cc1.O=C(O)C(F)(F)F` were, in that order, 87%, 35% and 3%.
The like results for `O=C(NCC1CCN(CC2CCCCC2)C1)c1cc(-c2cccc(C(F)(F)F)c2)cs1.O=C(O)C(F)(F)F` (stereo unspecified) were, in that order, 96%, 21% and 47%.
Turning to `FC(F)(F)c1ccc(CNCC2CCN(Cc3ccc4c(c3)OCO4)CC2)cc1.O=C(O)C(F)(F)F`, the Inhibition in assay [1] is recorded as 80%; in assay [2] it was 12%; in assay [3], 27%.
Consider `Cl.O=c1ccc2ncc(Cl)c3c2n1CC3CN1CCC(NCc2cc3c(cn2)OCCO3)CC1` (stereo unspecified), for which the results for the Inhibition in assay [1], in assay [2] and in assay [3] were 96%, 29% and 27%, respectively.
The like results for `O[C@H]1[C@H](OCc2ccc(-c3ccccc3)cc2)CC[C@@H]1N1CCCCC1` were, in that order, 96%, 100% and 9%.
As for `Cc1c[nH]c(CCNC(=O)c2cc(-c3ccc(Cl)cc3)cs2)n1`, the values for the Inhibition in assay [1], in assay [2] and in assay [3] were 100%, 7% and 12%, respectively.
